Data on twelve compounds can be found in PubChem BioAssay (NCATS).

One assay relates to C33A. Briefly: Primary qHTS to identify gynecologic anti-cancer compounds using libraries of approved drugs and bioactive compounds (AID 1345084). Also: nearly all actives have a fitted effect of over 55% in size. Particulars: Gynecologic cancer cell panel viability, ATPlite luminescence, 48 h; series mostly up to 57.5 µM. In short, it runs like this:
(§1)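 ATP-based viability (ATPlite), 1,000 cells/well, 16 h pre-incubation, 48 h compound at 37 C, 5% CO2, 15 min RT before read.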
(In general: In qHTS, concentration-response curves come from the screen itself.)

For a further assay, the system named is CAOV3. The assay is described as above. Particulars: Gynecologic cancer cell panel viability, ATPlite luminescence, 48 h; series mostly up to 57.5 µM. In short, it runs like this: as §1
In the next assay the test system is CASKI. The description is as above. As to conditions: Gynecologic cancer cell panel viability, ATPlite luminescence, 48 h; series mostly up to 57.5 µM. The method in brief: as §1
A general note: In ATP-based viability assays light output follows the ATP content of the culture.

Another assay deals with Es-2. The assay is described as above. Particulars: Gynecologic cancer cell panel viability, ATPlite luminescence, 48 h; series mostly up to 57.5 µM. The method in brief: as §1
The subject of a further assay is HeLa. The assay is described as above. Particulars: Gynecologic cancer cell panel viability, ATPlite luminescence, 48 h; series mostly up to 57.5 µM. The method in brief: as §1
Another assay deals with Hek293T. Described as above. As to conditions: Gynecologic cancer cell panel viability, ATPlite luminescence, 48 h, control line for the selectivity index; series mostly up to 57.5 µM. In short, it runs like this:
as §1

Another assay has as its system JEG-3. The description is as above. As to conditions: Gynecologic cancer cell panel viability, ATPlite luminescence, 48 h; series mostly up to 57.5 µM. The method in brief: as §1
Another assay has as its system OV90. Described as above. As to conditions: Gynecologic cancer cell panel viability, ATPlite luminescence, 48 h; series mostly up to 57.5 µM. In short, it runs like this: as §1
The next assay relates to PA-1. The description is as above. As to conditions: Gynecologic cancer cell panel viability, ATPlite luminescence, 48 h; series mostly up to 57.5 µM. In short, it runs like this:
as §1

A further assay deals with Tov-21-G. The description is as above. Particulars: Gynecologic cancer cell panel viability, ATPlite luminescence, 48 h; series mostly up to 57.5 µM. In short, it runs like this:
as §1

The next assay concerns Tov112D. The description is as above. Particulars: Gynecologic cancer cell panel viability, ATPlite luminescence, 48 h; series mostly up to 57.5 µM. In short, it runs like this: as §1
Assay [1] is described as follows: Drug repurposing screens with cells derived from glioblastoma tumor samples (AID 1345199). Also: nearly all actives have a fitted effect of over 40% in size. As to conditions: GBM patient neurospheres viability, ATP luminescence, 48 h. The method in brief: (§2)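 Primary testing used CD133+ neurospheres from four GBM patients, seven concentrations, 48 h exposure and ATP-based viability; confirmation added three slower-growing patient lines.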

For a further assay, the system named is astro. Described as above. As to conditions: viability, ATP luminescence, 48 h; series mostly up to 45.9 µM. The method in brief: as §2
The next assay has as its system SKOV3. Briefly: Primary qHTS to identify gynecologic anti-cancer compounds using libraries of approved drugs and bioactive compounds (AID 1345084). Also: nearly all actives have a fitted effect of over 55% in size. Particulars: Gynecologic cancer cell panel viability, ATPlite luminescence, 48 h; series mostly up to 57.5 µM. The method in brief: as §1
The subject of a further assay is NIH3T3. Briefly: qHTS assay to identify novel small-molecules to repurpose for Merkel cell carcinoma treatment (AID 1296009). Also: nearly all actives have a fitted effect of over 60% in size. Particulars: MCC and control cell lines, CellTiter-Glo viability, 72 h; at 44.8 µM (top of the series) unless noted. The method in brief:
(§3)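 Cell viability measured by CellTiter-Glo following 72 hr compound treatment at 37 degree celsius, with NPC and MIPE libraries tested in 8- and 11-point concentration series.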

For a further assay, the system named is MKL-1. Described as above. Particulars: MCC and control cell lines, CellTiter-Glo viability, 72 h; series mostly up to 46 µM. In short, it runs like this:
as §3

The subject of another assay is WaGa. The assay is described as above. As to conditions: MCC and control cell lines, CellTiter-Glo viability, 72 h; series mostly up to 46 µM. The method in brief: as §3
The next assay concerns MKL-2. The assay is described as above. Particulars: MCC and control cell lines, CellTiter-Glo viability, 72 h; series mostly up to 46 µM. The method in brief:
as §3

Another assay has as its system UISO. The description is as above. Particulars: MCC and control cell lines, CellTiter-Glo viability, 72 h; series mostly up to 46 µM. The method in brief: as §3
Setting [2] is: at 45.9 µM (top of the series), tumour line B.
[3] abbreviates: at 45.9 µM (top of the series), tumour line D.
[4] abbreviates: at 46.1 µM (top of the series), tumour line C.
The mark [5] stands for this setting: at 46 µM (top of the series), tumour line A.
The mark [6] stands for this setting: at 20 µM (top of the series), tumour line C.

Values joined by “and” are separate entries in the source; they are usually repeats but may differ in a detail not shown here. Identical values can stand only once. Inconclusive results are not listed. Values without a mark were called inactive. Active and inactive are the calls of the source. Calls follow the shape of the dose curve; as a rule, active = well fitted curve in the direction sought with a large enough effect; inconclusive = small, poorly fitted or top-dose-only effect, or another doubt; inactive = no such curve, though single readings can be large; an effect the other way counts as inactive or inconclusive.
% is scaled to controls: 0 for no effect and ±100 for the full control effect; potency is read from the fitted curve at half-maximal effect.

`O=C(O)c1cc(O)c(O)c(O)c1`: the Potency entry in the assay with C33A, in the assay on CAOV3, in the assay with CASKI, in the assay on Es-2, in the assay with HeLa and in the assay on Hek293T was “inactive” in each case. For the same compound, the Potency result in the assay with JEG-3, with OV90, with PA-1, in the assay on Tov-21-G, in the assay on Tov112D and in the assay with astro was “inactive” throughout. Also, the activity, negative = cell killing in [1] (setting [2]) was -10.4%; in [1] (setting [3]), -20.6%; in assay [1] (setting [4]), 20.7%.

In the case of `Fc1ccc2[nH]c(CN3CCN(c4ccccn4)CC3)cc2c1`, the Potency result with C33A, in the assay with CAOV3, with CASKI, in the assay with Es-2, with HeLa and with Hek293T was “inactive” in each case. Besides, the Potency result with JEG-3, in the assay on OV90, with PA-1, in the assay on SKOV3, in the assay on Tov-21-G and with Tov112D was “inactive” each time.

As to `C[C@H](O)[C@H](O)[C@H]1CNc2nc(N)[nH]c(=O)c2N1`, the compound was classed as inactive with NIH3T3. Moreover, the Potency result in the assay on C33A, with CAOV3, in the assay on CASKI, in the assay on Es-2, in the assay on HeLa and in the assay on Hek293T was “inactive” in each case. Also, the Potency result in the assay with JEG-3, with OV90, with PA-1, in the assay with SKOV3, with Tov-21-G and with Tov112D was “inactive” each time. In addition, the Potency result with astro is “inactive”. Moreover, the activity, negative = cell killing is -2.46% in assay [1] (setting [2]), 16.1% in assay [1] (setting [3]), -18.9% in assay [1] (setting [5]) and 11.1% in assay [1] (setting [4]).

As for `c1ccc(CCNc2nc(-c3ccccc3)cs2)cc1`, the Potency result with MKL-1, with WaGa, in the assay on C33A, with CAOV3, with CASKI and in the assay on Es-2 was “inactive” each time. Besides, the Potency result with HeLa, in the assay with Hek293T, in the assay with JEG-3, with PA-1, in the assay with SKOV3 and with Tov-21-G was “inactive” in each case. Besides, the Potency result with Tov112D was “inactive”. The activity, negative = cell killing in assay [1] (setting [2]) is -22.5%. In addition, the Potency in assay [1] (tumour line A) is 14.1 µM (active).

On to `CS(=O)(=O)c1ccc(-n2nc(C(F)(F)F)cc2-c2ccc(F)cc2)cc1`, for which the Potency entry with C33A, in the assay on CASKI, in the assay on Es-2, in the assay on HeLa, in the assay with Hek293T and with JEG-3 was “inactive” in each case. The Potency entry in the assay on OV90, in the assay on PA-1, with SKOV3, with Tov-21-G and with Tov112D was “inactive” throughout.

As for `CCCCC1C(=O)N(c2ccccc2)N(c2ccc(O)cc2)C1=O` (configuration not stated), the Potency in the assay on MKL-1 was 1.5 µM (active); in the assay with MKL-2 it was 0.596 µM (active); in the assay on UISO it was 6.68 µM (active); in the assay with WaGa, 2.99 µM (active); in the assay with Tov112D it was 22.4 µM (active); in assay [1] (tumour line A), 7.94 µM (active). For the same compound, the Potency entry with CASKI, in the assay with HeLa and in the assay with JEG-3 was “inactive” throughout. Further, the activity, negative = cell killing in [1] (setting [6]) was -14.9%.

With `CN(C)c1ccc(C(=C2C=CC(=[N+](C)C)C=C2)c2ccccc2)cc1`, the Potency with MKL-1 is 0.0376 µM (active); with MKL-2, 0.0133 µM (active); with UISO it was 0.0668 µM (active); in the assay with C33A it was 2 µM (active); in the assay on Es-2, 1.78 µM (active); in the assay on HeLa, 2.51 µM (active). Also, the Potency in the assay with Hek293T is 2.51 µM (active); in the assay on OV90, 11.2 µM (active); with PA-1, 1.26 µM (active); in the assay on SKOV3, 1.12 µM (active); in the assay on Tov112D, 2 µM (active).

As for `Nc1ccc([N+](=O)[O-])cc1O`, the Potency result with C33A, with CAOV3, in the assay on HeLa, in the assay with Hek293T, in the assay with JEG-3 and in the assay on Tov-21-G was “inactive” throughout. Further, the Potency entry in the assay on Tov112D and with astro was “inactive” throughout. The Potency in the assay with PA-1 is 4.47 µM (active).

Regarding `CC1(C)[C@@H](O)CC[C@]2(C)[C@H]3C(=O)C=C4[C@@H]5C[C@@](C)(C(=O)O)CC[C@]5(C)CC[C@@]4(C)[C@]3(C)CC[C@@H]12`, the Potency result with C33A, in the assay with CAOV3, in the assay with CASKI, in the assay with Es-2, in the assay with HeLa and in the assay with Hek293T was “inactive” in each case. The Potency entry with JEG-3, in the assay on OV90, in the assay with PA-1, with Tov-21-G, with Tov112D and with astro was “inactive” throughout. Further, in the assay on SKOV3, the Potency was 3.16 µM (active). Moreover, the activity, negative = cell killing is -26.1% and -10.2% in assay [1] (setting [2]); 9.17% and -11.9% in assay [1] (setting [3]); -0.581% and -19.2% in assay [1] (setting [4]).

As to `Nc1cc(-c2ccncc2)c[nH]c1=O`, the Potency entry with MKL-1, in the assay on UISO, with WaGa, with C33A, in the assay on CASKI and with Es-2 was “inactive” each time. Further, the Potency entry in the assay with HeLa, with Hek293T, in the assay on JEG-3, with OV90, in the assay with PA-1 and in the assay on Tov-21-G was “inactive” each time. Moreover, in the assay on Tov112D, the Potency entry is “inactive”. The activity, negative = cell killing in assay [1] (setting [2]) is -15%; in [1] (setting [3]), 3.16%; in assay [1] (setting [5]), -22.8%; in [1] (setting [4]) it was -16.3%.

Regarding `COC(=O)[C@H]1[C@H]2C[C@@H]3c4[nH]c5cc(OC)ccc5c4CCN3C[C@H]2C[C@@H](OC(=O)/C=C/c2cc(OC)c(OC)c(OC)c2)[C@@H]1OC`, the outcome with NIH3T3 is “inactive [at 17.4 µM]”. The Potency entry with C33A, in the assay with CASKI, in the assay with Es-2, with HeLa, in the assay with Hek293T and in the assay with JEG-3 was “inactive” each time. In addition, the Potency entry in the assay on OV90, in the assay on PA-1, in the assay with SKOV3, in the assay with Tov-21-G, in the assay with Tov112D and with astro was “inactive” in each case. Besides, the activity, negative = cell killing in assay [1] (setting [6]) is -5.29%; in assay [1] (at 21.2 µM (top of the series), tumour line D), -21.8%. The Potency in [1] (tumour line A) was 10 µM (active).

As for `CN(CCCOc1ccc(Cc2ccccc2)cc1)CCC(=O)O`, the compound was classed as inactive with NIH3T3. Further, the Potency entry in the assay on C33A, in the assay with CASKI, in the assay with Es-2, with HeLa, in the assay with Hek293T and in the assay on JEG-3 was “inactive” each time. For the same compound, the Potency entry in the assay on OV90, in the assay on PA-1, in the assay on SKOV3, with Tov-21-G and in the assay on Tov112D was “inactive” throughout.
